The values below come from ChEMBL document CHEMBL4513216, “Probing the Open Global Health Chemical Diversity Library for Multistage-Active Starting Points for Next-Generation Antimalarials” (ACS Infect Dis, 2020).

Structures are written as SMILES. In all, about 69,000 compounds went through this assay and about 8,600 (12%) showed an effect of 50% or more. This is one part of a sample in which strong results are shown more often than they occur.

This test has as its system Plasmodium berghei. Briefly: Screen against P. berghei liver stage (PbLuc), transformed with Luciferase, at 10uM. Type of test: functional, HepG2. The conditions noted are these: tested at 10 uM.
As for `Cc1nc(C2CN(C)CCO2)cc(N2CCC(C(N)=O)CC2)n1` (centres undefined), the INHIBITION is -20.2%. In the case of `N#Cc1ccc(OC2CCN(C(=O)c3cncc(Br)c3)CC2)nc1` it was 54.5%; in that of `Cc1ccccc1NC(=O)N1CC[C@@H]2CN(C)S(=O)(=O)[C@@H]2CC1`, -6.05%; in that of `COc1c(CNCC(=O)N2CCN(C)CC2)c(C(C)C)nn1C`, 42.1%.

For the molecule `CC(C)(C)CC(=O)NS(=O)(=O)c1ccc(F)cc1C(F)(F)F`, the INHIBITION is recorded as -15.5%. In the case of `O=C(c1ccno1)N1CC[C@@H]2O[C@H](COCCN3CCCC3)CC[C@@H]21` it was 4.27%; in that of `COc1ccc(NC(=O)c2nc3ccccc3n(C)c2=O)c(OC)c1`, 3.19%; in that of `COC(=O)[C@H]1C[C@@H](O)CCN1S(=O)(=O)c1ccc(F)cc1F`, 34.2%.

Consider `Cn1cnc(S(=O)(=O)N2CCCc3c(F)cc(F)cc32)c1Cl`, for which the INHIBITION is 30.3%. In the case of `Cc1cnc(N2C(=O)CSC2c2ccc(N(C)C)cc2)s1` (centres undefined) it was 39.9%; in that of `c1cncc(CN2CCC3(CC2)CC(c2cccnc2)CO3)c1` (centres undefined), -35%. The same measure for `Cc1nn(C)c(Cl)c1S(=O)(=O)N(C)c1ccc(Cl)cn1`: 14.4%; for `Fc1cccc(C(NCc2ncc[nH]2)c2ccccn2)c1` (centres undefined): -13.2%; for `CCn1nc(C)c2nnn(CC(=O)Nc3cccc(F)c3)c(=O)c21`: 15.9%. The same measure for `Cc1csc(CN2C[C@@H]3CN(S(C)(=O)=O)CCO[C@@H]3C2)n1`: 33.1%.

`Cc1ccc(-c2nnc(CNCCn3cc(C)cn3)o2)cc1`: the INHIBITION was 14.4%. The same measure for `CNc1ncccc1CN1CCN(C(C)=O)CC(C(N)=O)C1` (centres undefined): -61.5%; for `CC(Cn1ccnc1)NC(=O)N(C)Cc1ccc2c(c1)OCO2` (centres undefined): 7.12%. The same measure for `O=C(NCCCNC(=O)C1CCC1)NCCn1cccc1`: 54.4%. The same measure for `CC(=O)NC1CCCN(Cc2ccc(-n3ccnc3)cc2)C1` (centres undefined): 65.6%.

Regarding `Cc1cc(S(C)(=O)=O)c(C)c(S(=O)(=O)NCC2CCCO2)c1` (centres undefined), the INHIBITION was 48.4%. In the case of `Cn1cc(CN2CCCC23CCN(C(=O)c2cccn2C)CC3)cn1` it was 66%; in that of `CNS(=O)(=O)c1ccc(CNC(=O)Nc2cc(C)on2)s1`, 24.3%.

As to `Cc1cc(O)n(-c2ccccc2Cl)c(=O)c1C#N`, the INHIBITION came out at 50.4%.

For `Cn1cc(C2COC3(CCN(C(=O)c4ccc(F)cc4)CC3)C2)cn1` (centres undefined), the INHIBITION was 18.2%. The same measure for `Cc1ccc(C(=O)NC2CCN(C(=O)NCc3ccccn3)CC2)o1`: -4.16%; for `CN(CCC(=O)N1CCc2sccc2C1)Cc1cc(Br)cs1`: 19.2%; for `COc1cccc2c(C)c(C(=O)N3CCNCC3C(N)=O)[nH]c12` (centres undefined): 24.35%. The same measure for `Cc1ccccc1CN(C)CC(O)COCc1ccccc1Cl` (centres undefined): 60%; for `CN(C)c1ncnc2c1CCN(C(=O)c1cccnc1)CC2`: 20.6%; for `CNC(=O)[C@H]1C[C@@H]2CCN(Cc3ccc4c(c3)OCO4)C[C@@H]2O1`: -9.18%. The same measure for `COc1ccccc1-c1ncc(CN2CCC3(CCNCC3)CC2)cn1`: 25%; for `N#Cc1ccc(CNC(=O)NC2CCN(CC(F)(F)F)C2)cc1` (centres undefined): 52%; for `NCCCC(=O)NCC1(O)CCN(c2ccnc3cccnc23)C1` (centres undefined): 8.3035%. For `Cc1nc(NC(=O)CN2C(=O)c3ccccc3NC2C(C)C)sc1C` (centres undefined), the INHIBITION was 32.2%. As for `CC(C)CCN1C2(CCN(C(=O)N(C)C)C2)c2ccccc2S1(=O)=O` (centres undefined), the INHIBITION was 6.55%. In the case of `Cc1noc2ncc(C(=O)NCC3CCS(=O)(=O)C3)cc12` (centres undefined), the INHIBITION turned out to be -49.1%. The same measure for `COCCCN(C)[C@@H]1c2ccccc2C2(CCNCC2)[C@H]1O`: 11.05%; for `CN(Cc1cc2n(n1)CCN(C(=O)c1cccnc1)C2)Cc1nccs1`: -10.6%.

As for `Cc1cc(Br)c2c(c1)C1(CC(=O)Nc3c1cnn3C(C)C)C(=O)N2` (centres undefined), the INHIBITION amounted to -34.8%.

In the case of `CCc1ncncc1C(=O)NCCNS(=O)(=O)c1ccccc1`, the INHIBITION came out at -118%.

On to `Fc1ccc(NCc2nnsc2Cl)c(OC(F)F)c1`, for which the INHIBITION is reported as 47.4%. In the case of `O=C(c1ncccn1)N1C[C@@H]2COC[C@]2(COc2cccnc2)C1` it was 46.6%; in that of `CCn1ccnc1CN1CCCN(C(=O)c2csc(C)n2)CC1`, -1.55%. Take `Cc1ccc(CN(CC(=O)N2CCOC(C)C2)C2CC2)cc1` (centres undefined): the INHIBITION is given as -59.4%.

`CCOCC1CN(c2ccc(C)nn2)Cc2nn(CC)cc21` (centres undefined): the INHIBITION was 63.5%.

On to `O=C(NCC1CC1)[C@H]1C[C@H]2CN(C(=O)NCc3ccccc3)C[C@@H]1O2`, for which the INHIBITION turned out to be 13.6%. The same measure for `O=C(c1c[nH]c(=O)[nH]1)N1CCc2ccccc21`: 90.7%; for `Cc1ccccc1OCCC(=O)N1CCC(c2nncn2C)CC1`: -4.94%; for `COc1cccc(CC2CCCN2CCCC#N)c1` (centres undefined): 34.1%.

For the molecule `Cc1nc(N)sc1C(=O)N1Cc2ccccc2OC2(CCOCC2)C1`, the INHIBITION stood at 61.7%.

For `Cc1c(C(=O)O)sc2nc(Cc3ccccc3)nc(N)c12`, the INHIBITION is -2.27%.

In the case of `CCCn1ncc(C(=O)NC2CCN(CC3CCCO3)CC2)c1C` (centres undefined), the INHIBITION came out at 34.4%. The same measure for `O=C([C@H]1CN(Cc2ccc(F)cc2)C[C@H]2OCC[C@@H]12)N1CCCO1`: 24.9%; for `c1coc(-c2nc(CN3CCCC(Cn4cncn4)C3)cs2)c1` (centres undefined): 16.8%. The same measure for `Cc1cc(C)c(CNC(=O)Cc2ccc3c(c2)CCCC3)c(=O)[nH]1`: 40%; for `O=C(COCC1CCCCO1)N1CCN(Cc2ccccc2F)C(=O)C1` (centres undefined): 45.6%; for `O=C(CSCC1CC1)N1CCc2[nH]nc(COc3ccccc3)c2C1`: 11.9%.

Take `OC1CCN(Cc2ccc(CNc3ccc(Cl)cn3)cc2)CC1`: the INHIBITION is 54.3%. The same measure for `COc1ccc(CNC(=O)c2ccoc2CN2CCNC(=O)C2)cc1`: 29.3%. The same measure for `Cc1nn(C)c2nc(N(Cc3ccccc3)CC3CCCO3)sc12` (centres undefined): 32.8%. With `CN(Cc1ccncc1)C1COC2(CCN(Cc3ccco3)CC2)C1` (centres undefined), the INHIBITION was 59%. The same measure for `COc1cccc(C(=O)N2CCOCC2CN(C)C)c1OC` (centres undefined): 7.44%; for `Cc1ccc(NC2CCN(C(=O)Cc3ccc(C)s3)CC2)nn1`: 27.8%; for `Cn1cc(CN2C[C@H]3CCC[C@@]3(COCC3CC3)C2)cn1`: 8.6%. In the case of `CC(O)CN1CCN(C(=O)c2ccc(Br)o2)CC1` (centres undefined) it was 16.2%; in that of `O=C(c1cnco1)N1CCC(Cc2cnc3ccccc3c2)CC1`, 14.4%; in that of `CC(C)Cc1cc(C(=O)NCCc2nnc(N)s2)n(C)n1`, -24.7%.

As for `COCCNC(=O)c1cc(OC)ccc1Br`, the INHIBITION turned out to be -85%.
